# Shown are actives, neighbours in structure and some others; about 5.5% of the full set was active somewhere.
# CtBP-E1A blk: inhibitors of CtBP/E1A interaction. AlphaScreen GST-E1A/His-CtBP binding, 1536-well; hits give low values. activity change, % (concentration not given with the values). hit rate 0.49% among 340,000. AID 651724; in the data active = activity change below about -65%; inconclusive = mostly about -30% to -63%
#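 Homogeneous bead-based format: GST-tagged E1A captured on glutathione donor beads, His-tagged CtBP on nickel acceptor beads; compounds precede bead addition by 2 h at 37 °C.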
# RORg inh: blocks mouse ROR gamma transcriptional activity; P51450; hit rate 5.4% among 310,000; Drosophila S2 Gal4-RORgamma UAS-luciferase reporter, 20 h; Potency, µM (top dose mostly 53.6 µM), actives largely listed as inhibitors; note: nearly all actives have a fitted effect of over 60% in size
#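 Using a luciferase readout, inhibitors were identified by reduced reporter activity in Drosophila cells coexpressing a copper-inducible Gal4–ROR gamma fusion and UAS-driven Photinus luciferase, incubated 20 hr after 700 uM copper sulfate.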
# CBFb-RUNX1 inh: inhibitors of human CBF-beta and RUNX1 interaction; Q01196+Q13951; AlphaScreen CBFb-His/RUNX1-biotin binding, biochemical; Potency, µM (highest dose often 59.8 µM), usual class: inhibitors; 230,000 tested, under 10 active; AID 1477
# Target sequence (Q01196 whole entry, looked up): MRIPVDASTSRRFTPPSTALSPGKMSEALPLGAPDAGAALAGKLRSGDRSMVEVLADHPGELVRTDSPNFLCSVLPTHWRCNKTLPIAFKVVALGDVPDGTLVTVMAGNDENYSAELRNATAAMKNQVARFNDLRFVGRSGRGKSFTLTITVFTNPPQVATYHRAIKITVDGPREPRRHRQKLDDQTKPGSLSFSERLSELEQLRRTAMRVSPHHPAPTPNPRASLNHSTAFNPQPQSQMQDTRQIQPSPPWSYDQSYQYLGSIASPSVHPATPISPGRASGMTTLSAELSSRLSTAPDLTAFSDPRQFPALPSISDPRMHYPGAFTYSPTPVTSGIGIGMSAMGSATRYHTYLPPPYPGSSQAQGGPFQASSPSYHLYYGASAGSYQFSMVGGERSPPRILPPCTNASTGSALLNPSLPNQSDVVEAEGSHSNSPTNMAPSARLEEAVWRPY
# Target sequence (Q13951 whole entry, looked up): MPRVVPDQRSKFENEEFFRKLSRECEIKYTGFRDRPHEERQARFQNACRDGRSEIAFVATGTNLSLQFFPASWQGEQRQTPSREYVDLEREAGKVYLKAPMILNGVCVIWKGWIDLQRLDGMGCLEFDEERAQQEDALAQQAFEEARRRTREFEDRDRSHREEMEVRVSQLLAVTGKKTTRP
#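 CBF-beta (His) and RUNX1 (biotin), 30 nM each; 20 min preassociation; + compound, 15 min; + beads 50 ng each (Ni, streptavidin), 90 min; RT; AlphaScreen read.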
# VP16 counter: counter-screen for ROR gamma inhibitors: Gal4-VP16 reporter. AID 2546. Potency, µM (highest dose often 53.6 µM), usual class: inhibitors. hit rate 3.5% among 310,000. Drosophila S2 Gal4-VP16 UAS-luciferase, luminescence, 20 h;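 note: Gal4-VP16 expression switched on by copper sulfate through the metallothionein promoter; nearly all actives have a fitted effect of over 50% in size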
# MBNL1 CUG block: MBNL1-poly(CUG) RNA binding inhibition; Q9NR56; TR-FRET MBNL1-His/biotin-(CUG)12 binding, 665/545 ratio; Potency, µM (highest dose often 57.5 µM), most hits filed as inhibitors; hit rate 0.036% among 280,000; active = well fitted inhibition curve with a large enough effect in the signal ratio, with a control signal flat, not every such curve was filed as active; inconclusive = small, poorly fitted or top-dose-only effect, or effect the other way, or a change in a side signal; inactive = no such curve, though single readings can be large or run the other way; the % refers to the signal ratio
#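 Compounds (final 92 nM to 58 uM) are added to His-tagged MBNL1 and biotin-(CUG)12, then terbium anti-His antibody and streptavidin-XL665 (5 nM final). After 60 min at room temperature, the 665/545 nm ratio is read.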
# Six1-Eya2 inh: blocks human Six1 binding to Eya2; Q15475+O00167; AlphaScreen GST-Six1/His-Eya2 binding, biochemical; hits give low values; activity change, % (concentration not given with the values); hit rate 0.56% among 360,000; AID 651725; in the data active = activity change below about -65%; inconclusive = mostly about -30% to -63%
#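 AlphaScreen with GST-Six1 and His-Eya2 (5X mix: 250 nM and 500 nM), glutathione donor and nickel acceptor beads; buffer 50 mM Tris pH 8.0, 300 mM NaCl, 1 mM TCEP; 1 h at 37 C in the dark.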
# Hits are given with their value; - = inactive; ? = inconclusive; . = no result shown; [ ] = remark or other dose. Unless noted, calls come from the whole dose curve; as a rule, active = well fitted curve in the direction sought with a large enough effect; inconclusive = small, poorly fitted or top-dose-only effect, or another doubt; inactive = no such curve, though single readings can be large; an effect the other way counts as inactive or inconclusive.
SMILES,CtBP-E1A blk,RORg inh,CBFb-RUNX1 inh,VP16 counter,MBNL1 CUG block,Six1-Eya2 inh
Cn1cnnc1SCC(=O)NC(=O)NCc1ccccc1,-,.,.,.,.,-
C=CCNC(=S)N/N=C/c1ccc(-c2ccc(OC)cc2)o1,-,0.56µM,-,1.8µM,?,-
COc1ccc(-c2csc(C(O)c3ccc(F)cc3)n2)cc1OC (configuration not stated),-,.,.,.,.,-
COC(=O)C1=NOC2(C=C(Br)C(OC)=C(Br)C2=O)C1 (configuration not stated),.,1.8µM,-[13.1 µM],2.5µM,.,.
Cc1ccccc1C(=O)NC(=S)Nc1ccc(S(=O)(=O)N2CCOCC2)cc1,-,20µM,-,18µM,-,-
CCc1ccc(C(N)=S)cc1,-,11.2µM,-,-,-,-
Cc1[nH]c(=O)[nH]c1C(=O)CCCCC(=O)O,-,-,.,-,0.089µM,-
COC(=O)Cn1c(=NC(=O)c2cc(-c3cccs3)nc3ccccc23)sc2cc(S(N)(=O)=O)ccc21,-,-,-,?,-,-
CCOc1ccc(Nc2nc(N)c3ccccc3n2)cc1,-,7.08µM,.,?,-,-
O=[N+]([O-])c1cccnc1S(=O)(=O)c1ccccc1,-,8.9µM,.,7.1µM,?,-
COc1ccc(S(=O)(=O)NNC(=O)Nc2ccc(C)cc2C)c(OC)c1,-,-,.,-,-,-
CCOC(=O)c1cnc(-n2nc(C)cc2C)nc1Nc1ccc(C)cc1,-,0.56µM,-,0.79µM,-,-
O=C(/C=C/c1ccc(O)c(O)c1)OCCc1ccccc1,-,?,?,10µM,.,-
O=C(CCc1ccccc1O)N/N=C/c1ccc(Sc2cccc3cccnc23)o1,-92,?,-,-,-,-88
Cn1nc(-c2ccccc2)c(/C=N/O)c1Cl,-,-,-,-,.,-
COc1ccc(CN2CCC(N3CC(C)OC(C)C3)CC2)c(OC)c1OC (configuration not stated),-,-,.,-,-,-
O=C(C1CCN(C2CC(=O)N(c3ccc(F)cc3)C2=O)CC1)N1CCOCC1 (configuration not stated),-,13µM,-,?,-,?
COc1ccc(Cc2nnc(SCC(=O)NCC3CCCO3)o2)cc1 (configuration not stated),-,-,-,-,-,-
CCC(=O)NNc1nc2c(C)c(C)ccc2s1,-,7.9µM,-,-,-,-
COc1cc(CNc2ncnc3c2ncn3[C@H]2CN(Cc3ccc(F)cc3)C[C@@H](CO)O2)cc(OC)c1OC,-,.,.,.,.,-
O=C(Nc1c(Br)cc2c(c1Br)Cc1ccccc1-2)C(Cl)Cl,-,.,.,.,.,-
CCN1CCN(C(=O)c2cc3ccc(OC)cc3[nH]2)CC1,-,-,.,-,?,-
COc1ccc(OC)c(S(=O)(=O)Nc2ccccc2C(=O)N2CCCCC2)c1,-,.,.,.,.,-
Cc1nc2sc(-c3ccccc3)cc2c(=O)n1N,-,7.1µM,-,?,.,-
CC(C)c1cc(C(C)C)c(S(=O)(=O)Nc2cccc3cccnc23)c(C(C)C)c1,.,0.05µM,-,-,.,.
SMILES,CtBP-E1A blk,RORg inh,CBFb-RUNX1 inh,VP16 counter,MBNL1 CUG block,Six1-Eya2 inh
Cc1cccc(N/C=C/C(=O)c2cccs2)c1C,-,10µM,-,?,-,-
COCCN1C(=S)N[C@@H](c2ccccc2)C(C(=O)OC)=C1C,.,-,.,-,-,.
CNC1(C(N)=O)CCNCC1,.,-,-,-,-,-
O=S(=O)(Nc1ccc(C(F)(F)F)cc1)c1cccs1,-,-,.,-,-,-
CC1(C)C(=O)NCCN1C(=O)CC1C(=O)NCCN1Cc1cccc(C(F)(F)F)c1 (configuration not stated),-,-,.,-,-,-
Cn1c(/C=N/NC(=O)c2ccccc2Br)nc2ccccc21,-,-,-,-,-,-
Cc1ccccc1-n1c(C)nnc1SC(C)C(=O)NCC1CCCO1 (configuration not stated),-,.,.,.,.,-
CC(C)(C)c1ccc(C(=O)NNC(=S)NCc2ccco2)cc1,-,10µM,-,-,.,-
Cc1nn2cc(-c3ccccc3)nc2s1,-,11µM,-,?,-,-
CC(C)n1c(=S)[nH]c2scc(-c3cccs3)c2c1=O,-,?,.,-,.,-
O=C(O)c1ccccc1SCc1cn2ccccc2n1,-,-,-,-,-,-
Cc1ccc(SCc2cn3ccccc3n2)cc1,-,10µM,-,?,-,-
COc1ccc(C2=Nn3c(nnc3-c3ccccn3)SC2)cc1OC,-82,-,-,-,?,-77
COc1cccc(/C=N/NC(=O)c2cc3c(OC)ccc(OC)c3[nH]2)c1O,.,1.6µM,.,2.8µM,-,-68
O=C(CNC(=O)c1cnccc1C(F)(F)F)c1cccc(Cl)c1,-,-,-,-,-,-
S=C(NCCN1CCOCC1)N/N=C/c1ccccc1,-,13µM,-,?,-,-
Cc1cc(C)c(NC(=O)CN(C)C(=O)CCC(=O)c2ccc(C)s2)c(C)c1,-,.,.,.,.,-
CCCC(=O)OCCNc1cc(Sc2nc3ccccc3[nH]2)c2nonc2c1[N+](=O)[O-],-,2.8µM,-,3.2µM,?,?
C[C@H]1CN([C@@H](C)CO)C(=O)c2cc(Br)cnc2O[C@@H]1CN(C)C(=O)CN(C)C,-,.,.,.,.,-
CCCn1c(-c2ccc(F)cc2)nc2c(NC(C)CN(C)C)nc(C)nc21 (configuration not stated),.,-,-,-,.,.
C=CS(=O)(=O)c1sc(Cl)c(N2CCOCC2)c1[N+](=O)[O-],-,10µM,-,7.1µM,?,-
CCCCC1=NN(C(=O)c2ccncc2)C(O)(C(F)(F)F)C1 (configuration not stated),-,-,-,?,-,-
CCOC(=O)/C(=N\Nc1ncnc2ccccc12)c1ccc(C)cc1,?,5.6µM,.,13µM,?,-
CCCN(C(=O)CSc1n[nH]c(-c2ccc(OC)cc2)n1)c1c(N)n(Cc2ccccc2)c(=O)[nH]c1=O,-,.,.,.,.,-
CCN(CCO)c1ccc(NC(=S)Nc2cccc(S(=O)(=O)N(C)C)c2)cc1,.,-,?,-,-,-
SMILES,CtBP-E1A blk,RORg inh,CBFb-RUNX1 inh,VP16 counter,MBNL1 CUG block,Six1-Eya2 inh
Cc1cc(C)nc(NC(=S)Nc2ccc(Br)cc2Cl)c1,-,0.56µM,-,?,-,-
NC(Cc1cnc[nH]1)c1csc(Nc2ccc(C(F)(F)F)cn2)n1 (configuration not stated),-91.7,.,.,.,.,-89.7
O=C(Nc1cccc(O)c1)c1noc2c1CCCCC2,-,11µM,-,3.5µM,-,-
O=C(CNC(=O)c1ccc(Br)cc1)N=Nc1c(O)[nH]c2ccc([N+](=O)[O-])cc12,-,-,.,-,?,-
O=C(c1cc(C(F)(F)F)cc(C(F)(F)F)c1)N1CCC2(CC1)CN(c1ncccn1)C2,.,-,.,-,.,.
COCC(=O)Nc1nc(-c2ccc(-c3ccccc3)cc2)cs1,-,-,.,-,-,-

# High-throughput results (PubChem BioAssay)
